Assay results as given in PubChem BioAssay AID1345085 (National Center for Advancing Translational Sciences (NCATS), 2018).
Records with an inconclusive call do not appear. Active and inactive are the calls of the source. Calls come from the whole dose curve; as a rule, active = well fitted cell-killing curve with a large enough effect; inconclusive = small, poorly fitted or top-dose-only effect, or effect the other way; inactive = no such curve, though single readings can be large or run the other way.

Test system: SKOV3
Assay: Confirmatory qHTS for gynecologic anti-cancer compounds from libraries of approved drugs and bioactive compounds; note: nearly all actives have a fitted effect of over 55% in size
Details: gynecologic cancer cell panel viability, ATPlite luminescence, 48 h; series mostly up to 57.6 µM
In short: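 ATP-based luminescent viability (ATPlite) after 48 h drug treatment at 37 °C, 5% CO2, across 57.5 uM–0.977 nM in 1:3 steps. Cells seeded at 1,000 per well 16 h beforehand; IC50 values computed, HEK 293T as selectivity control.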
Potency is the fitted concentration of half-maximal effect.

Row | Compound | Potency
1 | Cc1cc(C(C)Nc2ccccc2C(=O)O)c2nc(N3CCOCC3)cc(=O)n2c1 (stereo not given) | 3060 nM (active)
2 | Cc1cnc(Nc2cccc(CN3CCOCC3)c2)nc1Nc1cccc(S(=O)(=O)NC(C)(C)C)c1 | 10900 nM (active)
3 | CCN1CCN(Cc2ccc(-c3cc4c(NC(C)c5ccccc5)ncnc4[nH]3)cc2)CC1 (stereo not given) | 17200 nM (active)
4 | COc1cc2c(cc1-c1c(C)noc1C)ncc1[nH]c(=O)n(C(C)c3ccccn3)c12 (stereo not given) | inactive
5 | CCOC(=O)C1=C(C)NC2=C(C(=O)CC(C)(C)C2)C1c1ccc(-c2ccccc2)cc1 (stereo not given) | inactive
6 | CC[C@]1(O)C[C@H]2CN(CCc3c([nH]c4ccccc34)[C@@](C(=O)OC)(c3cc4c(cc3OC)N(C=O)[C@H]3[C@@](O)(C(=O)OC)[C@H](OC(C)=O)[C@]5(CC)C=CCN6CC[C@]43[C@@H]65)C2)C1 | inactive
7 | CNCc1ccc(-c2[nH]c3cc(F)cc4c3c2CCNC4=O)cc1 | inactive
8 | Nc1ccccc1NC(=O)c1ccc(CNc2nccc(-c3cccnc3)n2)cc1 | 432 nM (active)
9 | CN(C)C/C=C/C(=O)Nc1cc2c(Nc3ccc(F)c(Cl)c3)ncnc2cc1OC1CCOC1 (stereo not given) | inactive
10 | CC(=O)c1cnc2ccc(-c3cc(Cl)c(O)c(Cl)c3)nc2c1NC1CCC(CN(C)C)CC1 (stereo not given) | 498 nM (active)
11 | O=C(O)C1(Cc2cccc(Nc3nccs3)n2)CCC(Oc2cccc(Cl)c2F)CC1 (stereo not given) | inactive
12 | Cc1nc(Nc2ncc(C(=O)Nc3c(C)cccc3Cl)s2)cc(N2CCN(CCO)CC2)n1 | 21700 nM (active)
13 | CN(c1nccc(=O)[nH]1)C1CCN(c2nc3ccccc3n2Cc2ccc(F)cc2)CC1 | inactive
14 | O=C(c1ccc(/C=C/c2n[nH]c3ccccc23)cc1)N1CCNCC1 | 21700 nM (active)
15 | COC(C(=O)N1Cc2[nH]nc(NC(=O)c3ccc(N4CCN(C)CC4)cc3)c2C1)c1ccccc1 (stereo not given) | inactive
16 | Cn1cc(-c2[nH]c3cc(NC(=O)[C@H](N)C4CCCCC4)cc4c3c2C=NNC4=O)cn1 | 968 nM (active)
17 | CN(C)CC/C=C1\c2ccccc2COc2ccccc21 | inactive
18 | CCC1C(=O)N(C)c2cnc(Nc3ccc(C(=O)NC4CCN(C)CC4)cc3OC)nc2N1C1CCCC1 (stereo not given) | 109 nM (active)
19 | OCCNC1CCCc2c1[nH]c1ccc(-c3ccccc3)cc21 (stereo not given) | 30600 nM (active)
20 | Cc1[nH]c2ccccc2c1CCNCc1ccc(/C=C/C(=O)NO)cc1 | 172 nM (active)
21 | C[C@@]1(C(=O)Nc2ccc(F)nc2)CCCN1c1nc(Nc2cc(C3CC3)[nH]n2)c2cccn2n1 | 3430 nM (active)
22 | CCN(CC)CCCC(C)Nc1ccnc2cc(Cl)ccc12 (stereo not given) | inactive
23 | O=C(NOCC1CC1)c1ccc(F)c(F)c1Nc1ccc(I)cc1Cl | inactive
24 | O=C(O)c1ccc(Nc2ncc3c(n2)-c2ccc(Cl)cc2C(c2c(F)cccc2F)=NC3)cc1 | inactive
25 | COc1cc(Nc2ncc3c(n2)-c2ccc(Cl)cc2C(c2c(F)cccc2OC)=NC3)ccc1C(=O)O | inactive
26 | CCOc1ccc(Nc2nc(-c3c(C)nc4ccccn34)cs2)cc1 | inactive
27 | CC(C)n1c(/C=C/[C@@H](O)C[C@@H](O)CC(=O)O)c(-c2ccc(F)cc2)c2ccccc21 | 1720 nM (active)
28 | Cn1c(=O)c(F)c(Nc2ccc(I)cc2F)c2c(=O)n(CC(O)CO)cnc21 (stereo not given) | 485 nM (active)
29 | C=CC(=O)Nc1cccc(Oc2nc(Nc3ccc(N4CCN(C)CC4)cc3)ncc2Cl)c1 | 1720 nM (active)
30 | Cc1ccc(C(=O)Nc2cccc(C(F)(F)F)c2)cc1-c1ccc2nc(NCCN3CCOCC3)ncc2c1 | 12200 nM (active)
